# Rows were chosen to be rich in hits. Some 2.8% of all compounds tested hit in one or more screens of this group.
# Pol kappa inh-1 = qHTS for Inhibitors of Polymerase Kappa; DNA polymerase kappa (Homo sapiens), Q9UBT6; purified Pol kappa, fluorescent DNA synthesis assay, 10 min; Potency, µM (doses to about 107 µM), inactives show at the highest dose activity, negative = inhibition, usual class: inhibitors; hit rate 0.53% among 400,000; AID 588579, 2011; further: potency means the concentration at half of the fitted maximal effect; on the % scale 0 is the no-effect control and ±100 the full control effect
#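 10 nM Pol kappa was preincubated with compounds for 15 min at room temperature. Reaction started with 50 nM (final) substrate. Fluorescence read kinetically at 0 and 10 min.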
# POLB inh = qHTS Assay for Inhibitors of DNA Polymerase Beta | Potency, µM (titrated, usually from 114 µM), for inactives: top-dose activity change, negative = inhibition, most hits filed as inhibitors | P06746 | Pol beta primer extension/strand displacement, fluorescence kinetic | hit rate 1.3% among 340,000; further: potency means the concentration at half of the fitted maximal effect; on the % scale 0 is the no-effect control and ±100 the full control effect
#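 Enzyme-only controls used 10 nM Pol beta; buffer lacking enzyme served as negative control. Compound preincubated 15 min, then 50 nM substrate added; 0 and 10 min reads at room temperature.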
# WRN helicase inh = qHTS for Inhibitors of WRN Helicase; hit rate 0.46% among 360,000; Potency, µM (top dose mostly 114 µM), for inactives: at the top dose activity change, negative = inhibition, actives largely listed as inhibitors; WRN helicase unwinding, fluorescent forked duplex, kinetic; Bifunctional 3'-5' exonuclease/ATP-dependent helicase WRN (Homo sapiens), Q14191; further: potency means the concentration at half of the fitted maximal effect; on the % scale 0 is the no-effect control and ±100 the full control effect; nearly all actives have a fitted effect of over 55% in size
#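 WRN at 20 nM final was preincubated with compound for 15 min at room temperature; reaction started with 100 nM forked duplex oligonucleotide carrying fluorophore and quencher plus 2 mM ATP (final). Unwinding followed kinetically by red fluorescence (ex 525/em 598 nm).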
# PI5P4Ka inh = qHTS for Inhibitors of phosphatidylinositol 5-phosphate 4-kinase (PI5P4K); Phosphatidylinositol 5-phosphate 4-kinase type-2 alpha (Homo sapiens), P48426; PI5P4Kalpha enzyme, ADP-Glo luminescence, 60 min; active compounds read low; max response, %; hit rate 1.2% among 330,000; active means max response of -50% or lower; inconclusive means between -30% and -50%; inactive means -30% or higher; further: value at the top dose of about 77 µM; on the % scale 0 is the no-effect control and ±100 the full control effect
# Target sequence (P48426 whole entry, looked up): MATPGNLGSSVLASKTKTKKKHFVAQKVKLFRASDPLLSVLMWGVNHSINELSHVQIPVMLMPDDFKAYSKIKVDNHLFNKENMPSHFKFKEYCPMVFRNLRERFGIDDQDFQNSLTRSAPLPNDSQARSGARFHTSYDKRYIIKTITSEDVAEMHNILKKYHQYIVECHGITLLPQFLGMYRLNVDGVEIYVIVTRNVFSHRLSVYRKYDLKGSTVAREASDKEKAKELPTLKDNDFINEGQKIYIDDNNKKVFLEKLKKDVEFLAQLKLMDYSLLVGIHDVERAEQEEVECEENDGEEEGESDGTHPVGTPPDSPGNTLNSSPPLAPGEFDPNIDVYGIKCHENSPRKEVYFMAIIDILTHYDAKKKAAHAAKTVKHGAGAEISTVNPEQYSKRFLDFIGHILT
#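 ADP-Glo luminescence end-point read after a 60 min room-temperature kinase reaction of PI5P4Kalpha plus substrate, initiated with ATP at 5 microM final. Buffer: 0.038 M HEPES pH 7.4, EGTA, 0.1% CHAPS, 5% DMSO.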
# Pol eta inh-1 = qHTS for Inhibitors of Polymerase Eta; DNA polymerase eta (Homo sapiens), Q9Y253; recombinant Pol eta, fluorescent DNA replication assay; Potency, µM (top dose mostly 114 µM), without a hit: top-dose activity change, negative = inhibition, actives largely listed as inhibitors; hit rate 1.2% among 390,000; AID 588591, 2011; further: potency means the concentration at half of the fitted maximal effect; on the % scale 0 is the no-effect control and ±100 the full control effect
#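 Fluorescent replication assay: 50 nM final substrate added after a 15 min room-temperature compound preincubation with 10 nM enzyme. Signal taken at 0 min and again at 10 min.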
# POLI inh = qHTS for Inhibitors of Polymerase Iota | DNA polymerase iota (Homo sapiens), Q9UNA4 | Pol iota fluorescent replication assay, 10 min | Potency, µM (series often up to 115 µM), for the others: top-dose activity, negative = inhibition, usual class: inhibitors | hit rate 1% among 390,000; further: potency means the concentration at half of the fitted maximal effect
#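 Pol iota at 10 nM preincubated 15 min with compounds at room temperature; reaction started with fluorescent substrate, 50 nM final. Fluorescence read kinetically at 0 and 10 min; buffer-only wells as negative control.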
# Pol kappa inh-2 = qHTS for Inhibitors of Polymerase Kappa: Confirmatory Assay for Cherry-picked Compounds; shares compounds with Pol eta inh-1; purified Pol-kappa, fluorescent strand-displacement substrate; Potency, µM, most hits filed as inhibitors; hit rate 76% among 920; AID 720501, 2013; further: potency means the concentration at half of the fitted maximal effect
# Pol eta inh-2 = qHTS for Inhibitors of Polymerase Eta: Confirmatory Assay for Cherry-picked Compounds | AID 720502, 2013 | Pol eta primer extension, TAMRA/BHQ fluorescence, 10 min | shares compounds with Pol eta inh-1 | Potency, µM, hits mostly inhibitors | hit rate 64% among 2,600; further: potency means the concentration at half of the fitted maximal effect
# * marks the source's active call; other numbers are inactive results; u = inconclusive; x = not tested or not shown; [ ] = remark or other dose. Unless noted, the call rests on the fitted dose curve; in most records, active means well fitted curve in the direction sought with a large enough effect; inconclusive means small, poorly fitted or top-dose-only effect, or another doubt; inactive means no such curve, though single readings can be large; an effect the other way counts as inactive or inconclusive.
SMILES,Pol kappa inh-1,POLB inh,WRN helicase inh,PI5P4Ka inh,Pol eta inh-1,POLI inh,Pol eta inh-2,others
CCCCN(CC)CCCn1cnc2c([nH]c3ccc(Cl)cc32)c1=O,-8.9%,30.9%,x,x,-4.7%,u,x,
Cc1ccccc1CNC(=O)C(=O)NCC(c1ccco1)S(=O)(=O)c1ccc(F)cc1 (stereo unspecified),-13.0%[60.1 µM],2.5%,x,x,-12.2%,13.5%,x,
CCN1C(=O)CSC1=Nc1ccc(C(=O)OC)cc1,x,x,8.5%,-13.2,u,x,x,
Cc1cc(C(=O)OCC(=O)Nc2cc(S(=O)(=O)N(C)C)ccc2C)c2ccccc2n1,-17.7%,3.1%,-5.1%,-4.1,-11.0%,65.9%,x,
COc1ccccc1NC(=O)C(=N\O)/C(C)=N/O,u,44.7µM*,-35.6%,-25.3,14.1µM*,u,84.9*,
O=C(Nc1cccnc1)c1ccc(NS(=O)(=O)c2cc([N+](=O)[O-])ccc2Cl)cc1,-52.0%,u,-10.1%[11.6 µM],u,22.4µM*,u,75.7*,
COC(=O)C(C)N1C(=O)S/C(=C\c2ccc(-c3ccc(C(=O)O)cc3C)o2)C1=O (stereo unspecified),31.6µM*,39.8µM*,u,u,10µM*,u,42.6*,
COc1ccc(NC(=O)CN(C)C(=O)c2cc(-c3ccccc3)nc3ccccc23)cc1,-8.7%,x,-7.7%,-3.0,-14.1%,0.6%,x,
CCOc1c(OC(C)=O)ccc(/C=C2\N=C(SCC)SC2=O)c1[N+](=O)[O-],-4.4%,-4.7%,-4.5%,u,-14.1%,6.9%,x,
O=C(NC1CC(=O)N(c2ccc3c(c2)OCCO3)C1)N1CCCCC1 (stereo unspecified),-0.2%,x,-12.0%,2.4,-17.5%,57.8%,x,
COC(=O)c1nc2n(n1)C(c1cc(OC)ccc1OC)C(C(=O)Nc1ccc(C)cc1C)=C(C)N2 (stereo unspecified),-15.2%,-4.4%,x,x,-2.7%,6.3%,x,
CCOc1ccc(NC(=O)c2cc3nc(-c4ccc(OC)cc4)cc(C(F)(F)F)n3n2)cc1,5.3%,4.1%,x,x,-16.1%,30.7%,x,
Cc1ccc(S(=O)(=O)Nc2ccc(Br)cc2C(NCC(=O)O)c2ccccc2)cc1 (stereo unspecified),-19.8%,-15.1%,-7.7%,6.1,-5.1%,-1.0%,x,
CS(=O)(=O)Oc1ccc2c(c1)O/C(=C\c1cccnc1)C2=O,-7.0%,26.0%,-0.6%,0.0,-14.2%,-8.6%,x,
O=C1Nc2ccccc2SC(c2ccccc2)C1O (stereo unspecified),79.4µM*,22.4µM*,u,-82.2*,2.82µM*,u,u,
N#Cc1ccsc1NC(=O)COC(=O)C1=NNC(=O)CC1,u,x,u,-82.3*,20µM*,14.1µM*,75.7*,
COc1ccc(NC(=O)Cn2cc(S(=O)(=O)Cc3ccc(F)cc3)c3ccccc32)cc1OC,-20.2%,-25.4%,x,x,50.1µM*,u,x,Pol kappa inh-2=u
Cc1sc2nc(SCC(=O)N3CC(C)OC(C)C3)n(C)c(=O)c2c1C (stereo unspecified),-8.6%,u,-9.7%[11.6 µM],u,15.8µM*,u,u,
COc1ccc(C=O)cc1COc1c(F)c(F)cc(F)c1F,-12.1%,3.1%,-0.9%,1.3,1.6%,0.5%,x,
CCn1c(CSc2nnc3ccccn23)nc2cc(C(=O)O)ccc21,-9.4%,u,37.3%[57.1 µM],-8.0,u,-19.7%,x,
CSc1ccc(/C=C2\CCn3c2nc2cc(C(=O)O)ccc2c3=O)cc1,-10.3%,-1.7%,-14.6%[11.6 µM],u,50.1µM*,91.9%,u,
Oc1c(Br)cc(C=Nc2ccc3nc(-c4ccccc4)[nH]c3c2)c(O)c1Br,50.1µM*,u,u,-70.9*,14.1µM*,u,30.1*,Pol kappa inh-2=9.47*
N#Cc1c(/N=C/c2ccc(-c3ccc(C(=O)O)c(Cl)c3)o2)sc2c1CCCC2,-33.0%,x,-30.9%,-14.0,22.4µM*,-20.3%,u,
CCOc1cc(C(=O)N/N=C/C2CC=CCC2)cc(OCC)c1OCC (stereo unspecified),4.5%,0.7%,-26.8%[57.1 µM],0.1,-18.5%,10.2%,x,
COc1cccc(NC(=O)CCc2nnc3n(CC(C)C)c(=O)c4ccccc4n23)c1,-0.5%,u,x,x,-10.2%,u,x,
SMILES,Pol kappa inh-1,POLB inh,WRN helicase inh,PI5P4Ka inh,Pol eta inh-1,POLI inh,Pol eta inh-2,others
O=C(O)CCC(=O)Nc1ccc2c(c1)Cc1cc(NC(=O)CCC(=O)O)ccc1-2,0.8%,44.7µM*,-4.4%[11.6 µM],-16.4,25.1µM*,-10.2%,u,
CCN(C(=O)C1CCC(CNS(=O)(=O)c2cccc3nsnc23)CC1)c1ccccc1 (stereo unspecified),-3.5%,20.3%,x,x,-21.2%,15.7%,x,
Cc1cc(/C=C(/C#N)c2nc3ccccc3[nH]2)c(C)n1-c1ccccc1C(=O)O,u,20µM*,u,-22.8,17.8µM*,11.2µM*,37.9*,Pol kappa inh-2=16.8*
O=C(Nc1nc2ccccc2s1)C1CCN(S(=O)(=O)c2cc([N+](=O)[O-])ccc2Cl)CC1,u,u,-9.4%[11.6 µM],u,39.8µM*,u,u,Pol kappa inh-2=u
COC(=O)CCCC1=CC2=CC(=O)C(C)(OC(=O)c3cccs3)C(=O)C2=CN1Cc1ccccc1 (stereo unspecified),-6.3%,u,-13.8%,-4.7,-13.5%,u,x,
COc1ccc(N2CCN(C(CNC(=O)C(=O)NCc3ccc(C)cc3)c3cccnc3)CC2)cc1 (stereo unspecified),3.8%,8.9%,x,x,-7.9%,16.6%,x,
COC(=O)CC(=O)CSc1nc2cc(C(=O)NCC(C)C)ccc2c(=O)n1CCc1ccccc1,-6.0%,-7.7%,x,x,-7.8%,-5.0%,x,
COc1ccc(/C=C2\SC(=S)N(C(Cc3ccccc3)C(=O)O)C2=O)cc1 (stereo unspecified),-9.0%,-11.7%,u,3.1,4.5%,-1.9%,x,
COc1cc(/C=C(/C#N)C(=O)Nc2ccccc2)c(Br)cc1OCc1ccc(C(=O)O)cc1,-16.0%,-13.6%,u,4.5,79.4µM*,u,u,
Cc1cccn2c(=O)c3cc(C(=O)NCCC4=CCCCC4)n(C)c3nc12,-3.5%,-1.2%,-3.2%,3.2,-0.8%,28.5%,x,
O=C(O)CCN1C(=O)/C(=C\c2ccncc2)SC1=S,8.3%,1.3%,6.5%,-8.3,1.6%,46.0%,x,
COc1ccccc1/C=C1\S/C(=N/NC(=O)c2cccc(Br)c2)NC1=O,-21.6%,-27.3%,u,u,39.8µM*,6.0%,u,
C[N+]1(CC(=O)c2c3ccccc3cc3ccccc23)CCOCC1,6.8%,x,x,x,x,0.1%,x,
Cc1cc2c(SCC(=O)Nc3cccc(O)c3)ncnc2s1,89.1µM*,x,u,-74.4*,22.4µM*,u,75.7*,Pol kappa inh-2=21.2*

# High-throughput results as filed in PubChem BioAssay.
